From the supplement of paper PMC6555819 come the findings set out here.

The assay relates to VDR homodimer (NR concentration 270 nM). Briefly: PBM binding z-score (relative to random genomic background probes); higher = stronger binding; sequences stand for … in GC…GCGATTGACAGCGTAGAATGAAGG
Put shortly:
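Ligand-free nuclear receptor dimers were applied to custom Agilent 4×180K protein-binding microarrays whose double-stranded probes carried direct-repeat seeds, single-nucleotide variants, half-site ablations and random human genomic background sequences in 34-nt variable regions. Incubation lasted 1 h. Binding z-scores were computed against the random background probes from regression-normalized fluorescence.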
As to CAGCCTAGGTCAGGGCCAGTACAGGAGGAACGTT, the PBM binding z-score was -0.209.

In turn, TCTGACAGGTGAAGGTAACTCAGGTACGCAGTCG gave a PBM binding z-score of 0.222.

Take TCTGGTAGATCAAGCAGGTTAAGAAAGCCTGAGT: the PBM binding z-score came to 0.261.

For ATACCAAGGTGATCGTGAGGTGGTTGATACTAAC, the PBM binding z-score worked out at 0.166.

As to TCTCGGAGGACACGAAGATCAGAGCTTTCCAGAG, the PBM binding z-score was -0.899.

Sequence TTACCAAGGTGAAAGGTCGTTGATGCACGCCTTG showed a PBM binding z-score of 1.67.

The sequence CAAACTAGGTCCCCGGAAGGTCAAAGTCCGCATG gave a PBM binding z-score of 2.2.

As for CCTACTGGGACACGAAAGGTCATTGATTCAGTGA, the PBM binding z-score stood at 2.67.

ATACCAAGGTAATCGTGAGGTCGTTGATACTAAC returned a PBM binding z-score of 3.08.

Regarding CAAACTAGGTCACCGGAAGGTCAAAGTGCGCATG, the PBM binding z-score was found to be 3.53.

In turn, TGTTGTAGATCAACAGGAGGTTAAGAAAGATCGA showed a PBM binding z-score of -0.0284.

With TCGAGTAGGTTAGAGGCATTCAGAATGGCGTCGA, the PBM binding z-score is -0.449.

CAGACAGGGTCAGCTAGGCCAGAGTAGGGACGGC: the PBM binding z-score is 0.912.

For GCGACTGGGGCATCAGCGGGTTACCATAACTTAA, the PBM binding z-score is -0.158.

In turn, CCTACTGGGCCAGGGTCATTGATCAGTCAAAGCA showed a PBM binding z-score of 2.48.

For ATATGTAGGTTAGGTGGGGTCATTCAGACTAGGC, the PBM binding z-score stood at 6.4.

Regarding GCAGACAGGTGACACGCAGGTAACTCAGGGTGGC, the PBM binding z-score is -0.397.

The sequence CCTACTGGGCCAAGAAGGTCATTGATGCCGATAA returned a PBM binding z-score of 2.38.
